# Results filed as inconclusive are left out. Activity calls are given as the source filed them. The calls were made as follows: active = hit-call score of the fitted dose curve at least 0.9, where 1 is the maximum; inconclusive = response in the unintended direction; inactive = score below 0.9.
# What was measured:
# [1] = target: human Janus Kinase 2 (Jak2), JAK2 (gene 3717) (UniProt O60674); experiment: NVS_ENZ_hJak2: NovaScreen (NVS) Enzymatic Assay for human Janus Kinase 2 (Jak2) (AID 2283169)
# Sequence of human Janus Kinase 2 (Jak2), JAK2 (gene 3717) (O60674 whole entry, looked up): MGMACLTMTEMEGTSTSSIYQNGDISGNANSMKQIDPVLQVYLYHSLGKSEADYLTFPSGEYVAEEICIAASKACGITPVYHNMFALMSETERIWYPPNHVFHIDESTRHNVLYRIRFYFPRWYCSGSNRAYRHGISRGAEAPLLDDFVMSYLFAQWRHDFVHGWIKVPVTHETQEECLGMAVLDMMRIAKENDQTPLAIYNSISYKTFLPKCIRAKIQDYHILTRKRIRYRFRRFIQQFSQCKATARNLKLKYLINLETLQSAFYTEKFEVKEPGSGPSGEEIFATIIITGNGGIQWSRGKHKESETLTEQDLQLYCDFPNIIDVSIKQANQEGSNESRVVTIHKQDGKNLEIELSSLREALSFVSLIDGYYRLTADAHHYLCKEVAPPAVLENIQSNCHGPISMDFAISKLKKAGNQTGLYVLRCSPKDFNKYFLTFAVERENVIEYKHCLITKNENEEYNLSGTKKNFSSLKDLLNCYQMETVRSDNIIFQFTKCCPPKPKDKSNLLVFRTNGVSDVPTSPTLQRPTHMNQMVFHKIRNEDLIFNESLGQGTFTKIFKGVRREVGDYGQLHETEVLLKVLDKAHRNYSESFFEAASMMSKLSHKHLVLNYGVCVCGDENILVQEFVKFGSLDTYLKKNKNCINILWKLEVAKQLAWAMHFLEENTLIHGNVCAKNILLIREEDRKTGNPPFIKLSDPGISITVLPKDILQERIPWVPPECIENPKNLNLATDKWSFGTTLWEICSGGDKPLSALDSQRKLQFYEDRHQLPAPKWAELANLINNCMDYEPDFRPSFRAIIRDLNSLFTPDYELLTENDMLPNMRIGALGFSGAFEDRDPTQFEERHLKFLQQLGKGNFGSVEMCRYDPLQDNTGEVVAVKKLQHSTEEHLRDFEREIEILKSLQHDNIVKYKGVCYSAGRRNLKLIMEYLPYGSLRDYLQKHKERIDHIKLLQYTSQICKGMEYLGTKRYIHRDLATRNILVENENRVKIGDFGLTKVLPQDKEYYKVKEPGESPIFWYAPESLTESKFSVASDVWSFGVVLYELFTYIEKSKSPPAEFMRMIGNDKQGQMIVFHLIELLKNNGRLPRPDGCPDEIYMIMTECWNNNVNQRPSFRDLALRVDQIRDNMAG
# Procedure, shortened: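 Single-point duplicate screen at 25 uM, with hits run in concentration series to a 50 uM top dose. Substrate-product separation by mobility shift with fluorescence detection, 1 h post-dosing; DMSO baseline.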
# [2] = target: human c-Jun N-terminal Kinases (JNK2), MAPK9 (gene 5601) (UniProt P45984); experiment: NVS_ENZ_hJNK2: NovaScreen (NVS) Enzymatic Assay for human c-Jun N-terminal Kinases (JNK2) (AID 2283171)
# Sequence of human c-Jun N-terminal Kinases (JNK2), MAPK9 (gene 5601) (P45984 whole entry, looked up): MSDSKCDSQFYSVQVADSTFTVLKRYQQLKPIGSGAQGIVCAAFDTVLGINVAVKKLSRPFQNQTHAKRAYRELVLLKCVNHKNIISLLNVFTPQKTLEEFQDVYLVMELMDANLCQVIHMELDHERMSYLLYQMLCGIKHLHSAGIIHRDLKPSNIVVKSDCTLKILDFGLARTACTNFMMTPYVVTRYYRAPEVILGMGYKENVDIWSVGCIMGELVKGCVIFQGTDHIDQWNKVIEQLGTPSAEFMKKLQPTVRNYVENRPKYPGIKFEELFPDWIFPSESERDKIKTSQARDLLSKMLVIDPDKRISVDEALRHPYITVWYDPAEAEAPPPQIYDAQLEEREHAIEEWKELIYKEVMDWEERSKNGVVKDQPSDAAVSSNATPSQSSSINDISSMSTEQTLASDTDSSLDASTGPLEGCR
# Procedure, shortened: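 Chemicals first tested in duplicate at 25 uM, then in singleton concentration series up to 50 uM, against extracted JNK2 enzyme. Activity loss read by fluorescence with mobility-shift separation 1 h post-dose; DMSO baseline.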
# [3] = target: Mitogen-activated protein kinase 3 (Homo sapiens) (UniProt P27361); experiment: NVS_ENZ_hMAPK3: NovaScreen (NVS) Enzymatic Assay for human Mitogen-Activated Protein Kinase 3 (MAPK 3) (AID 2283177)
# Procedure, shortened: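 Chemicals were first tested in duplicate at 25 uM, with hits re-run as concentration series (max 50 uM). Recombinant enzyme activity, measured 1 h post-dose in a cell-free format, was read by fluorescence/mobility shift relative to DMSO.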
# [4] = target: human MAP Kinase-Activated Protein Kinase 2 (MAPKAPK2), MAPKAPK2 (gene 9261) (UniProt P49137); experiment: NVS_ENZ_hMAPKAPK2: NovaScreen (NVS) Enzymatic Assay for human MAP Kinase-Activated Protein Kinase 2 (MAPKAPK2) (AID 2283178)
# Sequence of human MAP Kinase-Activated Protein Kinase 2 (MAPKAPK2), MAPKAPK2 (gene 9261) (P49137 whole entry, looked up): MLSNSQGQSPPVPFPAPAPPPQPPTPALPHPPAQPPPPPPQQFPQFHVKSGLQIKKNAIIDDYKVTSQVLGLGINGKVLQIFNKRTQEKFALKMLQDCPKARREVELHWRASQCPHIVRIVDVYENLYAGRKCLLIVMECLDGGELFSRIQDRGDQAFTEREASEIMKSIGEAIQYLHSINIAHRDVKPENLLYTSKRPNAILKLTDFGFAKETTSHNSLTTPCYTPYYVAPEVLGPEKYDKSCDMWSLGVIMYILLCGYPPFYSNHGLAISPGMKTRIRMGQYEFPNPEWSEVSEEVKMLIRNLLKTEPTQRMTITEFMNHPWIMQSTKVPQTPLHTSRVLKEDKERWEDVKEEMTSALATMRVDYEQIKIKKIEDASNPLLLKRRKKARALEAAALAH
# Procedure, shortened: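 Chemicals screened in duplicate at 25 uM, then to 50 uM top concentration in concentration-response, against recombinant human MAPKAPK2; substrate conversion read 1 hr post-dosing by fluorescence after electrophoretic mobility-shift separation, loss-of-signal relative to DMSO.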
# [5] = target: Collagenase 3 (Homo sapiens) (UniProt P45452); experiment: NVS_ENZ_hMMP13: NovaScreen (NVS) Enzymatic Assay for human Matrix Metalloproteinase-13 (MMP13) (AID 2283182)
# Procedure, shortened: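 Recombinant MMP13 cleaving fluorescent substrate, cell-free, measured 1 h after dosing. Primary duplicate screen at 25 uM; actives tested in concentration-response up to 50 uM; loss of signal relative to DMSO.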
# [6] = target: human Matrix Metalloproteinase-3 (MMP3), MMP3 (gene 4314) (UniProt P08254); experiment: NVS_ENZ_hMMP3: NovaScreen (NVS) Enzymatic Assay for human Matrix Metalloproteinase-3 (MMP3) (AID 2283185)
# Sequence of human Matrix Metalloproteinase-3 (MMP3), MMP3 (gene 4314) (P08254 whole entry, looked up): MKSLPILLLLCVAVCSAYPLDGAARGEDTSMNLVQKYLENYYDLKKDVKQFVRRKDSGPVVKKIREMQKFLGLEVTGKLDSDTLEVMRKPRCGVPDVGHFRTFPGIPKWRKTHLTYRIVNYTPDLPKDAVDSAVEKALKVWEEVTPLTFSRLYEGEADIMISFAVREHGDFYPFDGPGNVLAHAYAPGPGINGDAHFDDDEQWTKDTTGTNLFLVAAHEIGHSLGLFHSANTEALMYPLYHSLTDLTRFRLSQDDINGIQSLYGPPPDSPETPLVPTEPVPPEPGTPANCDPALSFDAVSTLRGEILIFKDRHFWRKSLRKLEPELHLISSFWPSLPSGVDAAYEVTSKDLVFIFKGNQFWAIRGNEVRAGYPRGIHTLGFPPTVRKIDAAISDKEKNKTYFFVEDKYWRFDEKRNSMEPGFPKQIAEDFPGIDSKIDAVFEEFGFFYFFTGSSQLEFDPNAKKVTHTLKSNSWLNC
# Procedure, shortened: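 Fluorescent substrate turnover by recombinant MMP3 read after 1 h, signal loss scored against DMSO. Compounds first run in duplicate at 25 uM single dose, then actives confirmed by concentration series.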
# [7] = target: human Mitogen- and Stress-activated Protein Kinase-1 (Msk1), RPS6KA5 (gene 9252) (UniProt O75582); experiment: NVS_ENZ_hMsk1: NovaScreen (NVS) Enzymatic Assay for human Mitogen- and Stress-activated Protein Kinase-1 (Msk1) (AID 2283187)
# Sequence of human Mitogen- and Stress-activated Protein Kinase-1 (Msk1), RPS6KA5 (gene 9252) (O75582 whole entry, looked up): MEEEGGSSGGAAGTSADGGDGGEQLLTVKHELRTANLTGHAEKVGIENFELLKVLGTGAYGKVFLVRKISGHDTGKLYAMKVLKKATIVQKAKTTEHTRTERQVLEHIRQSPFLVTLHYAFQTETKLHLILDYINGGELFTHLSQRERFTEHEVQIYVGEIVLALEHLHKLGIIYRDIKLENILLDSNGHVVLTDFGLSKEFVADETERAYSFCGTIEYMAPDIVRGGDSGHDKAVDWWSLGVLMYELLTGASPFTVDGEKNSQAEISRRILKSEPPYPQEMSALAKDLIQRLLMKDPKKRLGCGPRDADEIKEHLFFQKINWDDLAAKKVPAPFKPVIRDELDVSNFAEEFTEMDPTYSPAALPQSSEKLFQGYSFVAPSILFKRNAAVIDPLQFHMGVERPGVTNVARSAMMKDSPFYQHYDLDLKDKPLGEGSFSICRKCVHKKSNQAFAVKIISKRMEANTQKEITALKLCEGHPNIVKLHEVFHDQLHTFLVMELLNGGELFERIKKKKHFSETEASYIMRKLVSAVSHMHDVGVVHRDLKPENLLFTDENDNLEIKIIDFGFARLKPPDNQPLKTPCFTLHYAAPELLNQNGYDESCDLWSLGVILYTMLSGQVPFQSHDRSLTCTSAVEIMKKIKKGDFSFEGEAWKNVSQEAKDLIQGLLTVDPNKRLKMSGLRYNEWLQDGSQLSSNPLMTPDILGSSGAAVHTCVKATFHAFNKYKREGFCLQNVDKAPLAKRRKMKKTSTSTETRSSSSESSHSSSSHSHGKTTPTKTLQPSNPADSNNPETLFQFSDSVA
# Procedure, shortened: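 Chemicals first run in duplicate at 25 uM, with actives followed up in singleton concentration series to 50 uM maximum. Enzyme activity came from substrate/product mobility-shift separation with fluorescence detection after 1 h incubation of the recombinant protein.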
# [8] = target: human Protein Phosphatase, Mg2+/Mn2+ Dependent 1A (PPM1A), PPM1A (gene 5494) (UniProt P35813); experiment: NVS_ENZ_hPPM1A: NovaScreen (NVS) Enzymatic Assay for human Protein Phosphatase, Mg2+/Mn2+ Dependent 1A (PPM1A) (AID 2283198)
# Sequence of human Protein Phosphatase, Mg2+/Mn2+ Dependent 1A (PPM1A), PPM1A (gene 5494) (P35813 whole entry, looked up): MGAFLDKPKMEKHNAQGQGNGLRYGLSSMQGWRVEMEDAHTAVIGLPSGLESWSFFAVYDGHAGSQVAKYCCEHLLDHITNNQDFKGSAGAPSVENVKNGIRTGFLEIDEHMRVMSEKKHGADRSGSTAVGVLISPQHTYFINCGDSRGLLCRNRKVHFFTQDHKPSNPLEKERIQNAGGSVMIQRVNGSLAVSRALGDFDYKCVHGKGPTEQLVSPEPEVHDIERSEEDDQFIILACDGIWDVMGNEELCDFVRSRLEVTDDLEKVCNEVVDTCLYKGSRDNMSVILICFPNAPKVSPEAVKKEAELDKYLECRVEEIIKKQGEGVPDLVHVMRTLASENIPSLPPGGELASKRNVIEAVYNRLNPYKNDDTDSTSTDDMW
# Procedure, shortened: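 Primary screen in duplicate at 25 uM, with actives then titrated to a maximum of 50 uM. Recombinant PPM1A dephosphorylation of fluorescent substrate measured at 1 h, with substrate and product separated by mobility shift; inhibition fitted against DMSO.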
# [9] = target: human Protein Tyrosine Phosphatase Non-receptor Type 1 (PTPN1), PTPN1 (gene 5770) (UniProt P18031); experiment: NVS_ENZ_hPTPN1: NovaScreen (NVS) Enzymatic Assay for human Protein Tyrosine Phosphatase Non-receptor Type 1 (PTPN1) (AID 2283201)
# Procedure, shortened: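 Chemicals were first tested in duplicate at 25 uM, and those passing threshold went on to singleton concentration series topping at 50 uM. Recombinant enzyme, specific substrate, product separated by mobility shift, fluorescence read at 1.33 h; activity loss relative to DMSO.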
# [10] = target: Tyrosine-protein phosphatase non-receptor type 11 (Homo sapiens) (UniProt Q06124); experiment: NVS_ENZ_hPTPN11: NovaScreen (NVS) Enzymatic Assay for human Protein Tyrosine Phosphatase Non-receptor Type 11 (PTPN11) (AID 2283202)
# Procedure, shortened: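 Compounds first tested in duplicate at 25 uM; those reaching ~30% inhibition rerun in singleton concentration-response, top 50 uM. Phosphatase activity measured after 0.5 h by fluorescence with mobility-shift separation, relative to DMSO.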
# [11] = target: human LYN Proto-Oncogene, Src family Tyrosine Kinase (LynA), LYN (gene 4067) (UniProt P07948); experiment: NVS_ENZ_hLynA: NovaScreen (NVS) Enzymatic Assay for human LYN Proto-Oncogene, Src family Tyrosine Kinase (LynA) (AID 2283173)
# Procedure, shortened: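 Recombinant kinase with fluorescent substrate; product separated from substrate by electrophoretic mobility shift and read 1 h after dosing. Duplicate screen at 25 uM, then concentration-response up to 50 uM; activity scored as signal loss against DMSO.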
# [12] = target: human Matrix Metalloproteinase-9 (MMP9), MMP9 (gene 4318) (UniProt P14780); experiment: NVS_ENZ_hMMP9: NovaScreen (NVS) Enzymatic Assay for human Matrix Metalloproteinase-9 (MMP9) (AID 2283190);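 also: cell-free recombinant MMP9 protease activity read by fluorescent substrate signal; active means inhibition seen as loss of fluorescence signal versus DMSO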
# Sequence of human Matrix Metalloproteinase-9 (MMP9), MMP9 (gene 4318) (P14780 whole entry, looked up): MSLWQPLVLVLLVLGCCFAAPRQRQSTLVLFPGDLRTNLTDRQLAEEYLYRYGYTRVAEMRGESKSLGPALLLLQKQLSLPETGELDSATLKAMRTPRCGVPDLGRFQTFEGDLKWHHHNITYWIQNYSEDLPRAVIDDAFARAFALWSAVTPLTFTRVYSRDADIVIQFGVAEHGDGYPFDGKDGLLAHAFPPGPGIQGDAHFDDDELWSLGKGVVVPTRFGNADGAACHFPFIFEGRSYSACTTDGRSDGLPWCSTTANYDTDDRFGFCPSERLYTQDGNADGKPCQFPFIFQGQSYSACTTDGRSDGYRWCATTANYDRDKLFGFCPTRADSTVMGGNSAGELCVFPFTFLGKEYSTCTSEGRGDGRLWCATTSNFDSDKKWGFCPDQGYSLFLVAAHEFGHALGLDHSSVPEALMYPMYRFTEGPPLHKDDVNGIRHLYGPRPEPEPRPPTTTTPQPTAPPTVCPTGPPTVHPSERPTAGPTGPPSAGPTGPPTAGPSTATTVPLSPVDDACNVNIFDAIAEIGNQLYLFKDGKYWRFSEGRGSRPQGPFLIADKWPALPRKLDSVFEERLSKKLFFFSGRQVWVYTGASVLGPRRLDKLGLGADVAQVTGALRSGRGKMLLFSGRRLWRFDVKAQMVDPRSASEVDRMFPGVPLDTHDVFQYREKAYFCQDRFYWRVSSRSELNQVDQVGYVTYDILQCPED
# Procedure, shortened: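 Cell-free fluorescence-intensity enzyme activity assay using extracted protein, read 1 h after dosing. Loss of signal versus DMSO baseline indicates inhibition; primary screen in duplicate at 25 uM, actives followed up in concentration series.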
# [13] = target: human Phosphodiesterase 4A1 (PDE4A1), PDE4A (gene 5141) (UniProt P27815); experiment: NVS_ENZ_hPDE4A1: NovaScreen (NVS) Enzymatic Assay for human Phosphodiesterase 4A1 (PDE4A1) (AID 2283191)
# Procedure, shortened: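 Fluorescent substrate turnover by recombinant PDE4A1 read after 1 h by mobility-shift separation. Primary duplicate screen at 25 uM; hits retested in concentration series with a 50 uM maximum, relative to DMSO.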
# [14] = target: human Phosphodiesterase 5 (PDE5), PDE5A (gene 8654) (UniProt O76074); experiment: NVS_ENZ_hPDE5: NovaScreen (NVS) Enzymatic Assay for human Phosphodiesterase 5 (PDE5) (AID 2283194)
# Procedure, shortened: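 Screening began in duplicate at 25 uM, with actives taken into concentration-response. Enzyme activity of recombinant PDE5 toward its substrate was measured at 1 h by fluorescence mobility-shift detection, relative to DMSO controls.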
# [15] = target: human Phosphodiesterase 10 (PDE10), PDE10A (gene 10846) (UniProt Q9Y233); experiment: NVS_ENZ_hPDE10: NovaScreen (NVS) Enzymatic Assay for human Phosphodiesterase 10 (PDE10) (AID 2283195)
# Procedure, shortened: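 Biochemical single-readout PDE10A assay, cell-free, extracted protein. Compounds first screened at 25 uM in duplicate, hits then titrated to 50 uM max. Activity measured after 1 h; loss-of-signal fitted against DMSO negative control.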
# [16] = target: Serine/threonine-protein phosphatase PP1-alpha catalytic subunit (Homo sapiens) (UniProt P62136); experiment: NVS_ENZ_hPPP1CA: NovaScreen (NVS) Enzymatic Assay for human Protein Phosphatase 1 Aatalytic subunit Alpha (PPP1CA) (AID 2283200)
# Sequence of Serine/threonine-protein phosphatase PP1-alpha catalytic subunit (Homo sapiens) (P62136 whole entry, looked up): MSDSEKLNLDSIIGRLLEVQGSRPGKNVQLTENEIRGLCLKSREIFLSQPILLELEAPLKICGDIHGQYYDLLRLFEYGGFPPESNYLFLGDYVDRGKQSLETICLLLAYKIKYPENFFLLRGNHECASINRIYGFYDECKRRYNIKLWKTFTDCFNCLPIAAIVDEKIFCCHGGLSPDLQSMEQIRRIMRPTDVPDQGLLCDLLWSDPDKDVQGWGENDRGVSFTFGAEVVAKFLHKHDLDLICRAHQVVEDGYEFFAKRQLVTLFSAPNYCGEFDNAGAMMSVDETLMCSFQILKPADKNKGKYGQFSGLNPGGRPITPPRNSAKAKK
# Procedure, shortened: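 Chemicals were first screened in duplicate at 25 uM, and those passing threshold (e.g. 30% inhibition) were run as concentration series to 50 uM. Cell-free recombinant protein, 1.33 h read, fluorescent substrate/product mobility-shift detection, normalised to DMSO.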
compound,measurement,setting,value
CCCCCCCCCCCCc1ccccc1S(=O)(=O)O,AC50,[1],18.5 µM (active)
same,AC50,[2],29.6 µM (active)
same,AC50,[3],18 µM (active)
same,AC50,[4],26.5 µM (active)
same,AC50,[5],31.8 µM (active)
same,AC50,[6],18.2 µM (active)
same,AC50,[7],16.8 µM (active)
same,AC50,[8],30.2 µM (active)
same,AC50,[9],15.5 µM (active)
same,AC50,[10],13.3 µM (active)
CCN(CC)CCNc1ccc(CNC=O)c2sc3ccc(OC)cc3c(=O)c12,outcome,[1],inactive
same,outcome,[2],inactive
same,outcome,[11],inactive
same,outcome,[12],inactive
same,AC50,[13],11.8 µM (active)
same,AC50,[14],6.82 µM (active)
same,AC50,[15],2.06 µM (active)
same,outcome,[16],inactive
CC(C)(C)c1cccc(C(C)(C)C)c1O,outcome,[16],inactive
OCCC(F)(F)C(F)(F)C(F)(F)C(F)(F)C(F)(F)C(F)(F)F,outcome,[14],inactive
CC(C)(C)CC(C)(C)c1ccc(O)c(-n2nc3ccccc3n2)c1,outcome,[1],inactive
same,outcome,[7],inactive
CCCOC(=O)c1ccc(O)cc1,outcome,[16],inactive
